Bioassay records from PubChem.
In the library only some 8.7% were active in any assay of this set; here they are far more common.
Vaccinia Venus: vaccinia inhibition (Venus reporter); Vaccinia virus Venus reporter expression, fluorescence; Potency, µM (top dose mostly 36.5 µM), without a hit: at the top dose activity change, negative = inhibition, hits mostly inhibitors; hit rate 0.46% among 330,000; AID 720580; calls by dose curve; tested in A549 cells; note: nearly all actives have a fitted effect of over 30% in size
Pf growth 96h: inhibits malaria parasite growth, 96 h | Potency, µM (top dose mostly 28.7 µM), for the others: at the top dose activity change, negative = inhibition, usual class: inhibitors | hit rate 6.9% among 320,000 | AID 504834 | P. falciparum luciferase reporter growth, 96 h
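Luminescence readout: decreased luciferase signal marks inhibited growth of reporter-expressing P. falciparum in infected red cells (2% hematocrit, 0.05% parasitemia final), exposed to compound two generations (96 h, 37 C, 5% CO2).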
VACV mCherry inh: inhibitors of vaccinia virus infection (mCherry reporter signal); Vaccinia virus mCherry reporter infection, fluorescence; hit rate 0.63% among 310,000; AID 720579; Potency, µM (doses to about 36.5 µM), inactives show at the highest dose activity change, negative = inhibition, usual class: inhibitors; calls by dose curve; tested in A549 cells; note: nearly all actives have a fitted effect of over 35% in size
AMA1-RON2 inh: disrupts binding of P. falciparum AMA1 to RON2 | hit rate 0.2% among 360,000 | AlphaScreen AMA1-biotinylated RON2 peptide binding | AID 720542 | Potency, µM (highest dose often 58.2 µM), for the others: at the top dose activity change, negative = inhibition, usual class: inhibitors;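 note: 0% = vehicle wells and -100% = peptide control; nearly all actives have a fitted effect of over 45% in size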
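AMA1 (3D7) with his tag at 25 nM final met compounds first, then biotinylated RON2 peptide at 25 nM; detection used donor plus acceptor beads, 10 µg/mL apiece, read by AlphaScreen after 30 min at room temperature.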
Pf growth 48h: inhibits P. falciparum growth in the first generation, 48 h; P. falciparum luciferase growth in erythrocytes, 48 h; Potency, µM (highest dose often 28.7 µM), for inactives: top-dose activity change, negative = inhibition, usual class: inhibitors; hit rate 5.9% among 310,000; AID 504832
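Cell-based growth assay: transgenic P. falciparum expressing firefly luciferase, cultured in red cells within RPMI 1640 containing 0.5% w/v Albumax, 24 mM bicarbonate and gentamycin. A drop in luciferase activity indicates inhibition.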
Numbers without * were called inactive; i = inactive; ? = inconclusive; nt = no result shown; [ ] = dose if it differs, or a comment. Unless noted, calls come from the whole dose curve; as a rule, active = well fitted curve in the direction sought with a large enough effect; inconclusive = small, poorly fitted or top-dose-only effect, or another doubt; inactive = no such curve, though single readings can be large; an effect the other way counts as inactive or inconclusive. Unless noted, % is set by controls: 0 for no effect and ±100 for the full control effect; potency is the fitted concentration of half-maximal effect.

SMILES	Vaccinia Venus	Pf growth 96h	VACV mCherry inh	AMA1-RON2 inh	Pf growth 48h
Cc1ccc(/C=C\c2nccc3c2[nH]c2ccccc23)cc1	-16%	?	?	17%	2.6µM*
COc1ccc(CCn2c(C)cc(C(=O)CN3C(=O)C(=O)N(C4CCCC4)C3=O)c2C)cc1OC	-7%	?	-13%	-16%	9.3µM*
Cc1ccc(-c2nnn(CC(=O)N3c4ccccc4CCc4ccccc43)n2)cc1	-6%	?	0%	3%	10µM*
COc1ccccc1C(=O)N[C@@H]1c2ccccc2C2(CCN(Cc3ccc4c(c3)OCO4)CC2)[C@H]1O	-18%	nt	-28%	nt	nt
CN(C(=O)COC(=O)CCc1c[nH]c2ccccc12)C(c1ccccc1)c1ccccc1	-13%	10µM*	-15%	-24%	12µM*
COc1cc(NC(=O)c2ccc(-n3cnc4cccnc43)cc2)cc(OC)c1	5%	nt	-14%	nt	nt
O=C(N/N=C/c1ccc([N+](=O)[O-])s1)c1ccncc1	11µM*	1.5µM*	?	43%	4.7µM*
CC(=O)NCCNc1nc(NC(C)C)nc2cc(-c3ccccc3)sc12	-20%	nt	8%	-11%	nt
Cc1cc(O)c2c(CN3CCN(Cc4ccccc4)CC3)cc(=O)oc2c1	nt	8.3µM*	nt	-10%	?
O=C(c1ccc(Nc2nc3ccccc3n3nnnc23)cc1)N1CCN(c2ccc(F)cc2)CC1	-8%	nt	-15%	nt	nt
CCOc1ccc(-n2nc(C(=O)N3CCN(CC)CC3)c3ccccc3c2=O)cc1	nt	?	nt	3%	4.1µM*
COc1cc(C(=O)OCC(=O)N(C)Cc2ccccc2)cc(OC)c1OC	-9%	?	nt	3%	?
COc1cccc(N=Cc2c(O)n(Cc3ccco3)c(=O)[nH]c2=O)c1	nt	-13%	nt	-5%	-27%
Cc1ccc(S(=O)(=O)n2cc(C=O)c3ccccc32)cc1	nt	9%	nt	0%	5%
CCn1c(=N)n(CC(O)c2ccccc2)c2ccccc21 (stereo not given)	-16%	-9%	-7%	-3%	?
CCn1c2ccccc2c2cc(NC(=O)c3cccc(OC)c3)ccc21	nt	-35%	nt	-2%	?
Cc1ccc(Nc2c(-c3cccs3)nc3nc(C)cc(C)n23)cc1	-12%	nt	-16%	nt	nt
CC(=O)c1cccc(NC(=O)Nc2sc3nc4n(c(=O)c3c2C)CCC(C)CC4)c1 (stereo not given)	2%	nt	-4%	nt	nt
COc1ccc(OC)c(S(=O)(=O)N2CCC3(CC2)OCCN3S(=O)(=O)c2cccs2)c1	-17%	10µM*	i	-7%	?
COc1ccc(-c2c(-c3ccsc3)oc(=O)c3cc(OC)c(OC)cc23)cn1	-9%	nt	-9%	-4%	nt
CN(C)c1cc[n+](CC(O)C[n+]2ccc(N(C)C)cc2)cc1	-2%	4.7µM*	-11%	-1%	9.3µM*
CCC(=O)N1CCC2(CC1)Oc1ccc(F)cc1C(=O)C21CC(c2ccc(Cl)cc2)=NO1 (stereo not given)	-11%	?	-2%	-16%	?
O=C(CCCc1nc(-c2ccc(Cl)cc2)no1)NC1CCCC1	-22%	4.7µM*	-27%	-2%	-20%
FC(F)(F)c1cccc(-n2cc(-c3ccccc3)[nH]c2=S)c1	-1%	134%	-16%	56%	12µM*
Cc1ccc(C2(C)NC(=O)N(CC(=O)Nc3nc(-c4ccccn4)cs3)C2=O)cc1 (stereo not given)	?	3.3µM*	?	-10%	2.3µM*
SMILES	Vaccinia Venus	Pf growth 96h	VACV mCherry inh	AMA1-RON2 inh	Pf growth 48h
On1ccccc1=S	5%	0.59µM*	-1%	122%	0.83µM*
O=c1[nH]c(C2CCN(S(=O)(=O)c3cccc(C(F)(F)F)c3)CC2)nc2c1nnn2Cc1cccc(F)c1	?	?	?	-2%	7.4µM*
O=C(O)c1ccc(-c2nc(-c3ccccc3)c(-c3cccs3)[nH]2)cc1	-2%	56%	0%	-11%	?
Cc1ccc(S(=O)(=O)Nc2cccc(CP(=O)(c3ccccc3)c3ccccc3)c2)cc1	-19%	9.3µM*	-27%	7%	3.3µM*
COc1ccc(OC)c(-c2cc(C3CCN(c4ncccc4[N+](=O)[O-])CC3)[nH]n2)c1	?	9.3µM*	?	?	8.3µM*
COc1ccc(-c2noc(CCC(=O)NC3CCCCCC3)n2)cc1	nt	?	nt	3%	-9%
O=C(CP(=O)(c1ccccc1)c1ccccc1)Nc1cccc(CP(=O)(c2ccccc2)c2ccccc2)c1	?	7.4µM*	?	-5%	?
CCC1=C(OC(=O)N(CC)CC)N2C(=O)OC(=NCCOC)[C@]2(Cc2ccccc2)[C@H]2C1=CC[C@H]1C(=O)N(CC)C(=O)[C@H]12	2%	?	i	6%	13µM*
Cc1ccc(S(=O)(=O)n2cc(-c3ccccc3)c3ccccc32)cc1	?	?	?	6%	2.6µM*
COC(=O)CC1CC2(C(=O)OC)c3[nH]c4ccccc4c3CCN2C1=O (stereo not given)	-1%	nt	17%	5%	nt
CCOC(=O)C1=C(CN2CCC(C(=O)OCC)CC2)NC(=O)NC1c1ccc(Cl)cc1 (stereo not given)	-8%	nt	-7%	nt	nt
CCCCOCCCNc1ncnc2c1[nH]c1ccccc12	nt	nt	nt	15%	7.4µM*
Cc1ccc(S(=O)(=O)c2cnc(SCC(=O)Nc3cc(C)cc(C)c3)nc2N)cc1	-27%	nt	-25%	nt	nt
O=C(/C(N=Nc1cccc(C(F)(F)F)c1)=C(/O)c1cccs1)C(F)(F)F	?	5.2µM*	-21%	-7%	?
COc1ccc(Br)cc1CNC(=O)CCSCc1ccc(Cl)cc1	-4%	nt	-11%	nt	nt
CCn1c(/C=C/c2cc(Br)ccc2O)nc2ccccc2c1=O	nt	-3%	nt	13%	0.93µM*
CCC(C)(C)n1nnnc1C(c1ccc2ncccc2c1)N1CCCC(C)C1 (stereo not given)	-28%	10µM*	-2%	-7%	?
CC(C)(C)OC(=O)N1CCC(NC(=O)c2nc[nH]c2C(=O)NCc2ccccc2)CC1	-13%	?	?	8%	?
CCCCc1ccc(NC(=O)CSc2nc3ccccc3nc2N2CCOCC2)cc1	-1%	nt	-6%	nt	nt
COc1cc(OC)cc(-c2c(-c3cccs3)c3cc(-c4cc(OC)c(OC)c(OC)c4)ccc3n2C)c1	-11%	nt	i	-21%	nt
Cc1cc(C(=O)NCc2nnc3n2CCN(Cc2ccc(F)cc2F)CC3)c(C)o1	1%	nt	-2%	nt	nt
